Records with an inconclusive call do not appear. A call without a number means that no potency is given here. Active and inactive are the calls of the source. Calls follow the shape of the dose curve; as a rule, active = well fitted curve in the direction sought with a large enough effect; inconclusive = small, poorly fitted or top-dose-only effect, or another doubt; inactive = no such curve, though single readings can be large; an effect the other way counts as inactive or inconclusive.

Chain of ATP-dependent 6-phosphofructokinase (Trypanosoma brucei brucei) (O15648 whole entry, looked up): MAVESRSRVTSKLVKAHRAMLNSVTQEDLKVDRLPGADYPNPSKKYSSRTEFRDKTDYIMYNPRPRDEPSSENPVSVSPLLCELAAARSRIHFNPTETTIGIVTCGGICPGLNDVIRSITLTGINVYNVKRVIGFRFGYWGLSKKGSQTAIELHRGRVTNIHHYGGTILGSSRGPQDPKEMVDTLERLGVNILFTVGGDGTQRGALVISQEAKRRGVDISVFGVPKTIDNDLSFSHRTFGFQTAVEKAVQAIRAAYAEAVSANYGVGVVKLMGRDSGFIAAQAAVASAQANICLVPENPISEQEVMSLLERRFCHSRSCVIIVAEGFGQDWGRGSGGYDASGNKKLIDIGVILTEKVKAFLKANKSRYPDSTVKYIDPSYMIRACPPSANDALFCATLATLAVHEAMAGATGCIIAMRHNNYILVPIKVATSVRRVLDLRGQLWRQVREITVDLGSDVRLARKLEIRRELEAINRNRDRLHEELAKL
Chain of D(1A) dopamine receptor (Homo sapiens) (P21728 whole entry, looked up): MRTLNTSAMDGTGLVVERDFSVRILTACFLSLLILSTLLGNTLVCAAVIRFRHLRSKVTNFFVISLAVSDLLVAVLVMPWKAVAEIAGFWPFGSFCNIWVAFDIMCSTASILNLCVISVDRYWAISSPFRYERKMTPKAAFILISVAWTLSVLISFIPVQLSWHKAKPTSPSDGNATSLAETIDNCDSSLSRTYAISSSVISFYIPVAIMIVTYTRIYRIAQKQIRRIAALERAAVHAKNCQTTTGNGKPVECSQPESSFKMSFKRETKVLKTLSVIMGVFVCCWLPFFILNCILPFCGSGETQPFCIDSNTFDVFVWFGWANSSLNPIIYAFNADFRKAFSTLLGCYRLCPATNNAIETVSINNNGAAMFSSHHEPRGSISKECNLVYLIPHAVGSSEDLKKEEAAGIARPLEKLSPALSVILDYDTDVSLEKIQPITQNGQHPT

In the first experiment the target is D(1A) dopamine receptor (Homo sapiens) (UniProt P21728). As to the kind of experiment: HTS Assay for Allosteric Agonists of the Human D1 Dopamine Receptor: Primary Screen for Antagonists (AID 488983).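 Also: calcium flux response to an EC80 dopamine challenge measured with no-wash dye; nearly all actives have a fitted effect of over 65% in size.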 The settings on record: D1 receptor cell assay, antagonist mode, qHTS titration; series mostly up to 41.8 µM. The procedure, abridged:
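Calcium-flux read-out in inducible HEK293 T-REx cells expressing D1, dye-loaded 30–90 min at room temperature. Kinetic reads: 180 s after compound (agonist phase), then 180 s after an EC80 dopamine challenge.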
In general terms: qHTS replaces the single test concentration by a dilution series.
As to `CO/N=C(\C(=O)N[C@@H]1C(=O)N2C(C(=O)O)=C(CSc3nc(=O)c(O)nn3C)CSC12)c1csc(N)n1` (stereo partly drawn), the Potency entry is “inactive”. Still for that read-out and setting: as for `Nc1ccc(-c2nc3ccc(-c4nc5ccc(N)cc5[nH]4)cc3[nH]2)cc1`, the entry is “inactive”; as for `CCC(=O)N1CCN(C(=O)c2ccccc2)CC1`, “inactive”; as for `Nc1ccc(N2C(=O)c3ccccc3C2=O)c(Cl)c1`, “inactive”. Consider `NC(N)=N[C@@H](CCC(=O)O)C(=O)O`, for which the Potency entry is “inactive”. Turning to `CC1CCN(CC[C@H]2CCCN2S(=O)(=O)c2cccc(O)c2)CC1`, the Potency result is “inactive”.

Take `Cc1nc(N=Nc2ccc(S(=O)(=O)O)cc2S(=O)(=O)O)c(COP(=O)(O)O)c(C=O)c1O`: the Potency entry was “inactive”. On the same count and under the same terms, the value for `CC(C)Cn1c(=O)n(C)c(=O)c2[nH]cnc21` was “inactive”; that for `NCCCNCCCCNCCCN` was “inactive”. On to `CCCCCCCCCC[Si](C)(C)CCC(=O)NC(Cc1ccc(C)cc1)c1ccccc1` (stereo not drawn), for which the Potency entry is “inactive”. Take `CNc1ncnc2c1ncn2[C@H]1C[C@H](OP(=O)(O)O)[C@@H](COP(=O)(O)O)O1`: the Potency result is “inactive”. On to `NCCS(=O)O`, for which the Potency entry was “inactive”. As for `N=C(N)SCCN`, the Potency entry was “inactive”. Turning to `NC1(C(=O)O)CC1`, the Potency entry is “inactive”. On the same count and under the same terms, the value for `O=C(O)c1cc(=O)cc(C(=O)O)[nH]1` was “inactive”. Same read-out and setting: the value for `c1ccc(C2CN3CCSC3=N2)cc1` (stereo not drawn) was “inactive”.

A further experiment deals with Tyrosyl-DNA phosphodiesterase 1 (Homo sapiens) (UniProt Q9NUW8). As to the kind of experiment: Confirmation Assay for Inhibitors of Tyrosyl-DNA Phosphodiesterase (TDP1) (AID 489007). Also: potency is read from the fitted curve at half-maximal effect; nearly all actives have a fitted effect of over 40% in size. To be noted: recombinant human TDP1 enzymatic activity, dose-response. The method, boiled down: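 AlphaScreen assay of tyrosine-FITC cleavage from a biotinylated DNA substrate (15 nM) by E. coli-expressed human Tdp1 (1 nM). Sequence: compound preincubation 15 min, reaction 5 min, bead detection 10 min, all at room temperature. No-enzyme wells give maximum signal.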
Chain of Tyrosyl-DNA phosphodiesterase 1 (Homo sapiens) (Q9NUW8 whole entry, looked up): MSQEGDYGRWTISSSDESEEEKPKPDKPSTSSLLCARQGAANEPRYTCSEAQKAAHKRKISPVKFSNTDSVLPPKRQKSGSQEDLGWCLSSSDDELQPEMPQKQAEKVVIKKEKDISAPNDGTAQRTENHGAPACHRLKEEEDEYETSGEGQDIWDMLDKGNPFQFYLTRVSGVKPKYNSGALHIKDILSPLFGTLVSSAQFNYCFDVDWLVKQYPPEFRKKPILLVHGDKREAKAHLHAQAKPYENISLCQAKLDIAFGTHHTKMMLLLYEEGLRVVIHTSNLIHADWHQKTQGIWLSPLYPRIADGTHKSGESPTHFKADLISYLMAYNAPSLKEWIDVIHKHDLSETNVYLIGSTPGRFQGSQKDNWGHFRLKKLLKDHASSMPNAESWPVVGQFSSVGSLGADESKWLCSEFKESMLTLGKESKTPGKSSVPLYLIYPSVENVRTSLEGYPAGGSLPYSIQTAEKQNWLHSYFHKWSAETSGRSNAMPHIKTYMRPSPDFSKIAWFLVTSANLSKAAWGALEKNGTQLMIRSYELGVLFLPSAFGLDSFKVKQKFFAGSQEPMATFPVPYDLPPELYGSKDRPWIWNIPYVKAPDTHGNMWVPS
As to `NC(=O)c1cc[n+](CC2=C(C(=O)O)N3C(=O)[C@@H](NC(=O)[C@@H](c4ccccc4)S(=O)(=O)[O-])[C@H]3SC2)cc1`, the Potency was 4.47 µM (active).

For `CO/N=C(\C(=O)N[C@@H]1C(=O)N2C(C(=O)O)=C(CSc3nc(=O)c(O)nn3C)CSC12)c1csc(N)n1` (stereo partly drawn), the Potency was 3.16 µM (active).

As for `Cc1nc(N=Nc2ccc(S(=O)(=O)O)cc2S(=O)(=O)O)c(COP(=O)(O)O)c(C=O)c1O`, the Potency is 7.08 µM (active).

A further experiment has as its target ATP-dependent 6-phosphofructokinase (Trypanosoma brucei brucei) (UniProt O15648). The experiment can be described thus: qHTS Assay to Find Inhibitors of T. brucei phosphofructokinase: hit validation (AID 492961).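 Also: luminescence reports ADP formed as PFK phosphorylates fructose-6-phosphate with ATP.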 To be noted: T. brucei PFK, ADP-Glo luminescence; series mostly up to 51.4 µM. The method, boiled down:
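ADP-Glo luminescence read-out of ADP formed by 1.25 nM PFK from 0.1 mM ATP and 0.5 mM F6P (TEA pH 8.0, 45 min, RT). Compounds titrated; activity normalized to no-enzyme and full-enzyme controls.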
With `CCCCCCCCCCCCCCCCCCOC[C@H](COP(=O)([O-])OCC[N+](C)(C)C)OC`, the outcome was inactive. Same read-out and setting: as for `CC(C)NC[C@H](O)COc1ccc(CC(N)=O)cc1`, the entry is “inactive”.

With `c1ccc(C2CN3CCSC3=N2)cc1` (stereo not drawn), the outcome was inactive.

Test system in the next experiment: not listed separately
The experiment can be described thus: Validation screen for small molecules that induce genotoxicity in human embryonic kidney (HEK293T) cells expressing luciferase-tagged ELG1 (AID 493106). To be noted: luminescence; series mostly up to 46.1 µM. The procedure, abridged:
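ELG1-luciferase reporter readout (ONE-Glo, 30 min, room temperature) after 16 hr compound treatment at 37 °C of HEK293T cells at 2,000 per well. Rising luminescence flags genotoxic stress.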
For the compound `O=C(O)CCC(=O)N1CCCC1C(=O)O` (stereo not drawn), the Potency entry is “inactive”.

`C=C(C)C1CC=C(C(=O)O)CC1` (stereo not drawn): the Potency entry was “inactive”.

`NCC(O)C1CCCCCCC1` (stereo not drawn): the Potency entry was “inactive”. Same read-out and setting: the value for `NC(=O)CNCCC(c1ccccc1)c1ccccc1` was “inactive”; that for `COc1ccccc1N1CCN(CCCNc2c(C)c(=O)n(C)c(=O)n2C)CC1` was “inactive”.

For `C[C@@]1(C2CCCC2)Cc2cc(OCC(=O)O)c(Cl)c(Cl)c2C1=O`, the Potency result was “inactive”. The same measure, in the same setting: the value for `N[C@@H](CS(=O)O)C(=O)O` was “inactive”; that for `COC(=O)C(C)(N)Cc1ccc(O)cc1` (stereo not drawn) was “inactive”; that for `O=C(O)/C(=C/c1c(C(=O)O)[nH]c2cc(Cl)cc(Cl)c12)c1ccccc1` was “inactive”. On the same count and under the same terms, as for `Cn1c(=O)[nH]c2ncn(C)c2c1=O`, the entry is “inactive”; as for `O=C(O)/C=C/c1ccc(O)c(O)c1`, “inactive”. Still for that read-out and setting: as for `N[C@@H](Cc1ccc(O)c(I)c1)C(=O)O`, the entry is “inactive”; as for `NC(=O)c1cc[n+](CC2=C(C(=O)O)N3C(=O)[C@@H](NC(=O)[C@@H](c4ccccc4)S(=O)(=O)[O-])[C@H]3SC2)cc1`, “inactive”; as for `O=[N+]([O-])c1cccc2cn[nH]c12`, “inactive”. With `c1ccc2nc(C3=NCCN3)ccc2c1`, the Potency result was “inactive”. The same measure, in the same setting: the value for `COc1ccccc1N1CCN(CCCCNC(=O)c2ccc3ccccc3c2)CC1` was “inactive”. Same read-out and setting: as for `O=c1onc2n1-c1cc(Br)ccc1OC2`, the entry is “inactive”; as for `NC(N)=NC(N)=Nc1ccccc1`, “inactive”. On the same count and under the same terms, as for `C#CCn1c(=O)c2c(ncn2C)n(C)c1=O`, the entry is “inactive”; as for `O=C(OCCN1CCOCC1)C1(c2ccccc2)CCCCC1`, “inactive”; as for `CO/N=C(\C(=O)N[C@@H]1C(=O)N2C(C(=O)O)=C(CSc3nc(=O)c(O)nn3C)CSC12)c1csc(N)n1` (stereo partly drawn), “inactive”. `Nc1ccc(-c2nc3ccc(-c4nc5ccc(N)cc5[nH]4)cc3[nH]2)cc1`: the Potency result is “inactive”. On the same count and under the same terms, as for `CCC(=O)N1CCN(C(=O)c2ccccc2)CC1`, the entry is “inactive”; as for `Nc1ccc(N2C(=O)c3ccccc3C2=O)c(Cl)c1`, “inactive”.

Take `NC(N)=N[C@@H](CCC(=O)O)C(=O)O`: the Potency result was “inactive”.

Take `CC1CCN(CC[C@H]2CCCN2S(=O)(=O)c2cccc(O)c2)CC1`: the Potency result is “inactive”. On the same count and under the same terms, as for `Cc1nc(N=Nc2ccc(S(=O)(=O)O)cc2S(=O)(=O)O)c(COP(=O)(O)O)c(C=O)c1O`, the entry is “inactive”; as for `CC(C)Cn1c(=O)n(C)c(=O)c2[nH]cnc21`, “inactive”. The same measure, in the same setting: as for `NCCCNCCCCNCCCN`, the entry is “inactive”; as for `CCCCCCCCCC[Si](C)(C)CCC(=O)NC(Cc1ccc(C)cc1)c1ccccc1` (stereo not drawn), “inactive”. With `CNc1ncnc2c1ncn2[C@H]1C[C@H](OP(=O)(O)O)[C@@H](COP(=O)(O)O)O1`, the Potency entry is “inactive”.

(Values after PubChem BioAssay (NCATS).)
